54 sequences from paper PMC5515408, “Sequence-specific DNA binding by MYC/MAX to low-affinity non-E-box motifs” can be followed below.

Over roughly 4,500 sequences, “log2 normalized fluorescence” has its median near -0.34; the highest 2% begin near 3.3. Shown is part of a subset that was picked to be rich in the highest values.

In this experiment the target is MAX:MAX (p21) (human, UniProt P61244-2 1-151). The experiment is described as follows: protein-binding microarray (anti-MAX antibody); PBM: 15 mM Tris-HCl pH 7.5, 100 mM KCl, 0.075% NP40, 7.5 mM beta-mercaptoethanol, 375 ng/ul BSA, 8 ng/ul poly(dA-dT):(dA-dT), 550 ng complex, 60 min, room tempe; high values mean tight binding. The conditions noted are these: protein: recombinant; tags: 6xHis; chain copies: 2; label: 3' end of printed strand (linker) attached to glass slide; dsDNA, one strand shown. The procedure, abridged: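 Binding is reported as log2 normalized fluorescence. Recombinant His-tagged human MYC:MAX or MAX:MAX dimers expressed in E. coli (550 ng) were incubated with a custom Agilent glass array for 60 min at room temperature in Tris-KCl buffer, pH 7.5, containing NP40, BSA and poly(dA-dT) competitor. The array carried ~5000 unique 12-nt sequences, each spotted in triplicate and made double-stranded by primer extension, and bound protein was detected with anti-MAX and secondary antibodies and scanned at 543 nm.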
Sequence of MAX:MAX (p21) (P61244 other isoform, or with tags, fused parts or gaps): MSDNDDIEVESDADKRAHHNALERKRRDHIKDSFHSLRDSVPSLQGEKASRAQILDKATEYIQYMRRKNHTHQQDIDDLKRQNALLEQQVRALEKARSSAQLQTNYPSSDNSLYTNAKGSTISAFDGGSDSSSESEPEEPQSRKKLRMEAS
In the case of “CCGGCTAACACGTGGAATTAATAGCTAAGATTACTATATCGACG”, the binding signal was 3.35 log2 normalized fluorescence. “CCGGCCCGCCAAAGCATTTAATAGCTAAGATTACTATATCGACG”: the binding signal is 0.154 log2 normalized fluorescence. The result for “CCGGCTGACTCGTGCTATTAATAGCTAAGATTACTATATCGACG” reads 3.13 log2 normalized fluorescence; that for “CCGGCGGACACGTGCTATTAATAGCTAAGATTACTATATCGACG”, 3.15 log2 normalized fluorescence; that for “CCGGCAACCACGTGGTATTAATAGCTAAGATTACTATATCGACG”, 3.15 log2 normalized fluorescence.

On to “CCGGCTTACACATGGTATTAATAGCTAAGATTACTATATCGACG”, for which the binding signal was 3.16 log2 normalized fluorescence. Take “CCGGCTGACCGCGAGTATTAATAGCTAAGATTACTATATCGACG”: the binding signal was 1.06 log2 normalized fluorescence. The result for “CCGGCTGACGTATCGTATTAATAGCTAAGATTACTATATCGACG” reads -0.167 log2 normalized fluorescence; that for “CCGGCACTCACGTGGTATTAATAGCTAAGATTACTATATCGACG”, 3.13 log2 normalized fluorescence; that for “CCGGCTGACGATCTGTATTAATAGCTAAGATTACTATATCGACG”, -0.62 log2 normalized fluorescence. As to “CCGGCCGCCACGTGGTCTTAATAGCTAAGATTACTATATCGACG”, the binding signal was 3.44 log2 normalized fluorescence.

On to “CCGGCTGTCACGTGGTATTAATAGCTAAGATTACTATATCGACG”, for which the binding signal is 3.12 log2 normalized fluorescence. Consider “CCGGCTGACACGTGCCCTTAATAGCTAAGATTACTATATCGACG”, for which the binding signal was 3.16 log2 normalized fluorescence. The result for “CCGGCATACACTTGGTATTAATAGCTAAGATTACTATATCGACG” reads 1.54 log2 normalized fluorescence; that for “CCGGCTGACCGCCGGTATTAATAGCTAAGATTACTATATCGACG”, -0.241 log2 normalized fluorescence; that for “CCGGCTATCACGTGGTATTAATAGCTAAGATTACTATATCGACG”, 3.15 log2 normalized fluorescence. The result for “CCGGCAGACACGTGATCTTAATAGCTAAGATTACTATATCGACG” reads 3.05 log2 normalized fluorescence.

Consider “CCGGCTCTCACGTGGTATTAATAGCTAAGATTACTATATCGACG”, for which the binding signal was 3.5 log2 normalized fluorescence.

Take “CCGGCTGACTAGGCGTATTAATAGCTAAGATTACTATATCGACG”: the binding signal was -0.638 log2 normalized fluorescence. The result for “CCGGCTGACCCGTGGTATTAATAGCTAAGATTACTATATCGACG” reads 2.38 log2 normalized fluorescence; that for “CCGGCTGACTCCGCGTATTAATAGCTAAGATTACTATATCGACG”, -0.516 log2 normalized fluorescence; that for “CCGGCTTACACGTGGTGTTAATAGCTAAGATTACTATATCGACG”, 3.07 log2 normalized fluorescence. The result for “CCGGCTGAGGCGCAGTATTAATAGCTAAGATTACTATATCGACG” reads -0.509 log2 normalized fluorescence; that for “CCGGCTGACGGACGGTATTAATAGCTAAGATTACTATATCGACG”, -0.374 log2 normalized fluorescence; that for “CCGGCGCAAACGTGGTATTAATAGCTAAGATTACTATATCGACG”, 2.98 log2 normalized fluorescence. The result for “CCGGCTGACACGTAACATTAATAGCTAAGATTACTATATCGACG” reads 1.37 log2 normalized fluorescence; that for “CCGGCTTAATCGTGGTATTAATAGCTAAGATTACTATATCGACG”, 1.43 log2 normalized fluorescence; that for “CCGGCTGATACCTGGTGTTAATAGCTAAGATTACTATATCGACG”, -0.298 log2 normalized fluorescence.

As for “CCGGCTGACACGTGGAATTAATAGCTAAGATTACTATATCGACG”, the binding signal is 3.16 log2 normalized fluorescence. On to “CCGGCCCACACGTGGTATTAATAGCTAAGATTACTATATCGACG”, for which the binding signal was 2.95 log2 normalized fluorescence. To “CCGGCCTGCACGTGGTATTAATAGCTAAGATTACTATATCGACG” belongs 3.26 log2 normalized fluorescence; to “CCGGCTGAGAGCCTGTATTAATAGCTAAGATTACTATATCGACG”, -0.287 log2 normalized fluorescence. To “CCGGCTGACCGCGTGTATTAATAGCTAAGATTACTATATCGACG” belongs 3.4 log2 normalized fluorescence. The result for “CCGGCTATCACGTGGGATTAATAGCTAAGATTACTATATCGACG” reads 3.05 log2 normalized fluorescence; that for “CCGGCTAACACGAGGTATTAATAGCTAAGATTACTATATCGACG”, 3.28 log2 normalized fluorescence. As for “CCGGCTTGCACGTGGTTTTAATAGCTAAGATTACTATATCGACG”, the binding signal was 3.23 log2 normalized fluorescence. The result for “CCGGCTGACACGTAGAGTTAATAGCTAAGATTACTATATCGACG” reads 0.996 log2 normalized fluorescence; that for “CCGGCTGATGCAGCGTATTAATAGCTAAGATTACTATATCGACG”, -0.0989 log2 normalized fluorescence; that for “CCGGCTGAGACGTGGGATTAATAGCTAAGATTACTATATCGACG”, 0.979 log2 normalized fluorescence.

With “CCGGCTCACACGTGGTTTTAATAGCTAAGATTACTATATCGACG”, the binding signal is 3.32 log2 normalized fluorescence. On to “CCGGCTGACACGTGTTGTTAATAGCTAAGATTACTATATCGACG”, for which the binding signal is 3.32 log2 normalized fluorescence. The result for “CCGGCCGACACGTGATATTAATAGCTAAGATTACTATATCGACG” reads 3.43 log2 normalized fluorescence; that for “CCGGCGAACACGTGGTATTAATAGCTAAGATTACTATATCGACG”, 3.34 log2 normalized fluorescence. To “CCGGCTGACGTGTCGTATTAATAGCTAAGATTACTATATCGACG” belongs 1.07 log2 normalized fluorescence; to “CCGGCAAACACGTAGTATTAATAGCTAAGATTACTATATCGACG”, 2.6 log2 normalized fluorescence. As for “CCGGCTGAGGCGGTGTATTAATAGCTAAGATTACTATATCGACG”, the binding signal is -0.63 log2 normalized fluorescence.

Take “CCGGCTGACACGTGGGGTTAATAGCTAAGATTACTATATCGACG”: the binding signal is 3.36 log2 normalized fluorescence. As to “CCGGCTAACACGTGCTTTTAATAGCTAAGATTACTATATCGACG”, the binding signal was 3.33 log2 normalized fluorescence.

On to “CCGGCTGATAGGAGGTATTAATAGCTAAGATTACTATATCGACG”, for which the binding signal is -0.743 log2 normalized fluorescence. The result for “CCGGCTGAGTCTGCGTATTAATAGCTAAGATTACTATATCGACG” reads -0.699 log2 normalized fluorescence.

With “CCGGCTGAGTCGAGGTATTAATAGCTAAGATTACTATATCGACG”, the binding signal was -0.576 log2 normalized fluorescence. To “CCGGCTGACTGTACGTATTAATAGCTAAGATTACTATATCGACG” belongs -0.112 log2 normalized fluorescence; to “CCGGCTGACACGTGGATTTAATAGCTAAGATTACTATATCGACG”, 3.24 log2 normalized fluorescence; to “CCGGCTGAGCACTGGTATTAATAGCTAAGATTACTATATCGACG”, -0.181 log2 normalized fluorescence.
